{"source": "the supplement of paper PMC8975748", "note": "Structures can show the parent of a compound that is named as a salt.", "data": [{"tested_on": "Saccharomyces cerevisiae BY4741 SeMeCo community", "experiment": "z-score of subpopulation abundance vs DMSO median, subpopulation auxotrophic for HU; higher = larger share of this subpopulation than in DMSO controls", "settings": "10 µM; 24 h; SM minimal medium; subpopulation (auxotrophy): HU", "method_in_brief": "(§1)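 Cells of a Saccharomyces cerevisiae BY4741 community, carrying four plasmids that each restored one auxotrophy and encoded a distinct fluorescent protein, were pre-grown overnight to OD600 1.0 and diluted to 0.3. A 70 µl volume was added to 384-well plates acoustically predosed with library drugs (10 µM final) and grown 24 h in minimal SM medium. After paraformaldehyde fixation, automated confocal microscopy was used, with single-auxotroph fluorescent strains for thresholds and autofluorescence correction. The abundance of each subpopulation was scored as a z-score against the vehicle-well median.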", "values": [{"compound": "CC[C@H]1OC(=O)C[C@@H](O)[C@H](C)[C@@H](O[C@@H]2O[C@H](C)[C@@H](O[C@H]3C[C@@](C)(O)[C@@H](O)[C@H](C)O3)[C@H](N(C)C)[C@H]2O)[C@@H](CC=O)C[C@@H](C)C(=O)/C=C/C(C)=C/[C@@H]1CO[C@@H]1O[C@H](C)[C@@H](O)[C@@H](OC)[C@H]1OC", "note": "[Tylosin]", "z-score of subpopulation abundance": 0.26}, {"compound": "COC(=O)C1=C(C)NC(C)=C(C(=O)OC2CCCN(Cc3ccccc3)C2)C1c1cccc([N+](=O)[O-])c1", "note": "(stereo unspecified) [Benidipine HCl]", "z-score of subpopulation abundance": -0.01}, {"compound": "CC1=C[C@H]2C(=O)O[C@H]3C[C@@H](C/C=C(\\C)C[C@@H](C)/C=C/C=C4\\CO[C@H](/C1=N\\O)[C@@]42O)O[C@@]1(CC[C@H](C)[C@@H](C)O1)C3.CC[C@H]1O[C@]2(CC[C@@H]1C)C[C@@H]1C[C@@H](C/C=C(\\C)C[C@@H](C)/C=C/C=C3\\CO[C@@H]4/C(=N\\O)C(C)=C[C@@H](C(=O)O1)[C@]34O)O2", "note": "[Milbemycin Oxime]", "z-score of subpopulation abundance": 0.42}, {"compound": "CC1=Nc2ccc(Cl)cc2S(=O)(=O)N1", "note": "[Diazoxide]", "z-score of subpopulation abundance": -0.17}, {"compound": "O=C(O)c1cc(O)c2c(c1)[C@H]([C@H]1c3cc(C(=O)O)cc(O)c3C(=O)c3c(O[C@@H]4O[C@H](CO)[C@@H](O)[C@H](O)[C@H]4O)cccc31)c1cccc(O[C@@H]3O[C@H](CO)[C@@H](O)[C@H](O)[C@H]3O)c1C2=O", "note": "[Sennoside A]", "z-score of subpopulation abundance": 0.33}, {"compound": "Oc1ccc([C@H]2COc3cc(O)ccc3C2)cc1", "note": "[Equol]", "z-score of subpopulation abundance": -0.01}, {"compound": "COc1ccc2cc(CCC(C)=O)ccc2c1", "note": "[Nabumetone]", "z-score of subpopulation abundance": -0.64}, {"compound": "CO/N=C(\\C(=O)N[C@@H]1C(=O)N2C(C(=O)O)=C(CSc3nc(=O)c(O)nn3C)CS[C@H]12)c1csc(N)n1", "note": "[Ceftriaxone Sodium Trihydrate]", "z-score of subpopulation abundance": 0.14}, {"compound": "CO/N=C(\\C(=O)N[C@@H]1C(=O)N2C(C(=O)OC(C)OC(C)=O)=C(COC(N)=O)CS[C@H]12)c1ccco1", "note": "(stereo partly specified) [Cefuroxime axetil]", "z-score of subpopulation abundance": 0.15}, {"compound": "CNCCCN1c2ccccc2CCc2ccccc21", "note": "[Desipramine Hydrochloride]", "z-score of subpopulation abundance": -0.04}, {"compound": "CCCCCOc1ccccc1/C(=C\\SC)n1ccnc1", "note": "[Neticonazole Hydrochloride]", "z-score of subpopulation abundance": 6.23}, {"compound": "CC(C(=O)O)c1ccc2c(c1)[nH]c1ccc(Cl)cc12", "note": "(stereo unspecified) [Carprofen]", "z-score of subpopulation abundance": -2.04}, {"compound": "C=CCN1CCCC1CNC(=O)c1cc2nn[nH]c2cc1OC", "note": "(stereo unspecified) [Alizapride HCl]", "z-score of subpopulation abundance": 0.88}, {"compound": "CO/N=C(\\C(=O)N[C@@H]1C(=O)N2C(C(=O)O)=C(CSc3nc(C)c(CC(=O)O)s3)CS[C@H]12)c1csc(N)n1", "note": "[Cefodizime Sodium]", "z-score of subpopulation abundance": 0.66}, {"compound": "N=C(N)NS(=O)(=O)c1ccc(N)cc1", "note": "[Sulfaguanidine]", "z-score of subpopulation abundance": -0.96}, {"compound": "C=C[C@H]1CN2CC[C@H]1C[C@@H]2[C@@H](O)c1ccnc2ccc(OC)cc12", "note": "[Quinidine sulfate]", "z-score of subpopulation abundance": -0.47}, {"compound": "O=C(Nc1ccc(Oc2ccc(Cl)cc2)c(Cl)c1)c1cc(I)cc(I)c1O", "note": "[Rafoxanide]", "z-score of subpopulation abundance": -0.5}, {"compound": "COC(=O)Nc1nc2cc(C(=O)c3ccccc3)ccc2[nH]1", "note": "[Mebendazole]", "z-score of subpopulation abundance": 1.39}, {"compound": "CC(=O)N1CCN(c2ccc(OCC3COC(Cn4ccnc4)(c4ccc(Cl)cc4Cl)O3)cc2)CC1", "note": "(stereo unspecified) [Ketoconazole]", "z-score of subpopulation abundance": -0.29}, {"compound": "Cc1onc(-c2ccccc2)c1C(=O)N[C@@H]1C(=O)N2[C@@H]1SC(C)(C)[C@@H]2C(=O)O", "note": "[Oxacillin sodium monohydrate]", "z-score of subpopulation abundance": 0.32}, {"compound": "CC[C@H]1OC(=O)[C@H](C)[C@@H](O[C@H]2C[C@@](C)(OC)[C@@H](O)[C@H](C)O2)[C@H](C)[C@@H](O[C@@H]2O[C@H](C)C[C@H](N(C)C)[C@H]2O)[C@](C)(O)C[C@@H](C)C(=O)[C@H](C)[C@@H](O)[C@]1(C)O", "note": "[Erythromycin thiocyanate]", "z-score of subpopulation abundance": -0.7}, {"compound": "CCn1cc(C(=O)O)c(=O)c2cc(F)c(N3CCNC(C)C3)c(F)c21", "note": "(stereo unspecified) [Lomefloxacin HCl]", "z-score of subpopulation abundance": 0.12}, {"compound": "CNCCCC1c2ccccc2C=Cc2ccccc21", "note": "[Protriptyline hydrochloride]", "z-score of subpopulation abundance": 0.37}, {"compound": "CC1CCc2c(N3CCC(O)CC3)c(F)cc3c(=O)c(C(=O)O)cn1c23", "note": "(stereo unspecified) [Nadifloxacin]", "z-score of subpopulation abundance": 0.43}, {"compound": "C[n+]1ccccc1/C=N/O", "note": "[Pralidoxime chloride]", "z-score of subpopulation abundance": 0.45}, {"compound": "Oc1ccc(Cl)c2cccnc12", "note": "[Cloxiquine]", "z-score of subpopulation abundance": 11.8}, {"compound": "N[C@H]1CONC1=O", "note": "[L-Cycloserine]", "z-score of subpopulation abundance": 1.14}, {"compound": "CCN(CC)CC#CCOC(=O)C(O)(c1ccccc1)C1CCCCC1", "note": "(stereo unspecified) [Oxybutynin chloride]", "z-score of subpopulation abundance": -0.4}]}, {"tested_on": "Saccharomyces cerevisiae BY4741 SeMeCo community", "experiment": "z-score of subpopulation abundance vs DMSO median, subpopulation auxotrophic for UM; higher = larger share of this subpopulation than in DMSO controls", "settings": "10 µM; 24 h; SM minimal medium; subpopulation (auxotrophy): UM", "method_in_brief": "as §1", "values": [{"compound": "CN[C@@H]1[C@H](O[C@H]2[C@H](O[C@H]3[C@H](O)[C@@H](O)[C@H](NC(=N)N)[C@@H](O)[C@@H]3NC(=N)N)O[C@@H](C)[C@]2(O)CO)O[C@@H](CO)[C@H](O)[C@H]1O", "note": "[Dihydrostreptomycin sulfate]", "z-score of subpopulation abundance": -0.47}, {"compound": "C=CCc1ccc(O)c(-c2ccc(O)c(CC=C)c2)c1", "note": "[Honokiol]", "z-score of subpopulation abundance": -1.43}, {"compound": "COCCCN1CCC(NC(=O)c2cc(Cl)c(N)c3c2OCC3)CC1", "note": "[Prucalopride]", "z-score of subpopulation abundance": 0.57}, {"compound": "COCC(=O)Nc1cc(Sc2ccccc2)ccc1N=C(NC(=O)OC)NC(=O)OC", "note": "[Febantel]", "z-score of subpopulation abundance": -0.56}, {"compound": "Cc1ccsc1/C=C/C1=NCCCN1C", "note": "[Morantel tartrate]", "z-score of subpopulation abundance": 0.1}, {"compound": "CCn1cc(C(=O)O)c(=O)c2cc(F)c(N3CCNCC3)cc21", "note": "[Norfloxacin]", "z-score of subpopulation abundance": -0.54}, {"compound": "COC(=O)C1=C(C)NC(C)=C(C(=O)OC2CCCN(Cc3ccccc3)C2)C1c1cccc([N+](=O)[O-])c1", "note": "(stereo unspecified) [Benidipine HCl]", "z-score of subpopulation abundance": -0.42}, {"compound": "CC1=C[C@H]2C(=O)O[C@H]3C[C@@H](C/C=C(\\C)C[C@@H](C)/C=C/C=C4\\CO[C@H](/C1=N\\O)[C@@]42O)O[C@@]1(CC[C@H](C)[C@@H](C)O1)C3.CC[C@H]1O[C@]2(CC[C@@H]1C)C[C@@H]1C[C@@H](C/C=C(\\C)C[C@@H](C)/C=C/C=C3\\CO[C@@H]4/C(=N\\O)C(C)=C[C@@H](C(=O)O1)[C@]34O)O2", "note": "[Milbemycin Oxime]", "z-score of subpopulation abundance": -1.12}, {"compound": "CC1=Nc2ccc(Cl)cc2S(=O)(=O)N1", "note": "[Diazoxide]", "z-score of subpopulation abundance": -0.03}, {"compound": "O=C(O)c1cc(O)c2c(c1)[C@H]([C@H]1c3cc(C(=O)O)cc(O)c3C(=O)c3c(O[C@@H]4O[C@H](CO)[C@@H](O)[C@H](O)[C@H]4O)cccc31)c1cccc(O[C@@H]3O[C@H](CO)[C@@H](O)[C@H](O)[C@H]3O)c1C2=O", "note": "[Sennoside A]", "z-score of subpopulation abundance": -0.14}, {"compound": "Oc1ccc([C@H]2COc3cc(O)ccc3C2)cc1", "note": "[Equol]", "z-score of subpopulation abundance": 0.05}, {"compound": "COc1ccc2cc(CCC(C)=O)ccc2c1", "note": "[Nabumetone]", "z-score of subpopulation abundance": -0.41}, {"compound": "CO/N=C(\\C(=O)N[C@@H]1C(=O)N2C(C(=O)O)=C(CSc3nc(=O)c(O)nn3C)CS[C@H]12)c1csc(N)n1", "note": "[Ceftriaxone Sodium Trihydrate]", "z-score of subpopulation abundance": -2.42}, {"compound": "CO/N=C(\\C(=O)N[C@@H]1C(=O)N2C(C(=O)OC(C)OC(C)=O)=C(COC(N)=O)CS[C@H]12)c1ccco1", "note": "(stereo partly specified) [Cefuroxime axetil]", "z-score of subpopulation abundance": 0.26}, {"compound": "CCCCCOc1ccccc1/C(=C\\SC)n1ccnc1", "note": "[Neticonazole Hydrochloride]", "z-score of subpopulation abundance": 14.5}, {"compound": "CC(C(=O)O)c1ccc2c(c1)[nH]c1ccc(Cl)cc12", "note": "(stereo unspecified) [Carprofen]", "z-score of subpopulation abundance": -4.96}, {"compound": "CCC(C)n1ncn(-c2ccc(N3CCN(c4ccc(OCC5COC(Cn6cncn6)(c6ccc(Cl)cc6Cl)O5)cc4)CC3)cc2)c1=O", "note": "(stereo unspecified) [Itraconazole]", "z-score of subpopulation abundance": 11.4}, {"compound": "C=CCN1CCCC1CNC(=O)c1cc2nn[nH]c2cc1OC", "note": "(stereo unspecified) [Alizapride HCl]", "z-score of subpopulation abundance": 0.58}, {"compound": "CO/N=C(\\C(=O)N[C@@H]1C(=O)N2C(C(=O)O)=C(CSc3nc(C)c(CC(=O)O)s3)CS[C@H]12)c1csc(N)n1", "note": "[Cefodizime Sodium]", "z-score of subpopulation abundance": 0.34}, {"compound": "C[C@H](NCc1ccc(OCc2cccc(F)c2)cc1)C(N)=O", "note": "[Safinamide Mesylate]", "z-score of subpopulation abundance": 0.17}, {"compound": "Cc1ccnc(NS(=O)(=O)c2ccc(N)cc2)n1", "note": "[Sulfamerazine]", "z-score of subpopulation abundance": 0.45}, {"compound": "N=C(N)NS(=O)(=O)c1ccc(N)cc1", "note": "[Sulfaguanidine]", "z-score of subpopulation abundance": -0.62}, {"compound": "C=C[C@H]1CN2CC[C@H]1C[C@@H]2[C@@H](O)c1ccnc2ccc(OC)cc12", "note": "[Quinidine sulfate]", "z-score of subpopulation abundance": 0.08}, {"compound": "O=C(Nc1ccc(Oc2ccc(Cl)cc2)c(Cl)c1)c1cc(I)cc(I)c1O", "note": "[Rafoxanide]", "z-score of subpopulation abundance": -0.89}, {"compound": "COC(=O)Nc1nc2cc(C(=O)c3ccccc3)ccc2[nH]1", "note": "[Mebendazole]", "z-score of subpopulation abundance": 1.89}, {"compound": "Nc1nc(N)c2nc(-c3ccccc3)c(N)nc2n1", "note": "[Triamterene]", "z-score of subpopulation abundance": -9.3}, {"compound": "CC(=O)N1CCN(c2ccc(OCC3COC(Cn4ccnc4)(c4ccc(Cl)cc4Cl)O3)cc2)CC1", "note": "(stereo unspecified) [Ketoconazole]", "z-score of subpopulation abundance": -0.23}, {"compound": "Cc1onc(-c2ccccc2)c1C(=O)N[C@@H]1C(=O)N2[C@@H]1SC(C)(C)[C@@H]2C(=O)O", "note": "[Oxacillin sodium monohydrate]", "z-score of subpopulation abundance": 0.41}, {"compound": "CC[C@H]1OC(=O)[C@H](C)[C@@H](O[C@H]2C[C@@](C)(OC)[C@@H](O)[C@H](C)O2)[C@H](C)[C@@H](O[C@@H]2O[C@H](C)C[C@H](N(C)C)[C@H]2O)[C@](C)(O)C[C@@H](C)C(=O)[C@H](C)[C@@H](O)[C@]1(C)O", "note": "[Erythromycin thiocyanate]", "z-score of subpopulation abundance": 0.06}, {"compound": "CCn1cc(C(=O)O)c(=O)c2cc(F)c(N3CCNC(C)C3)c(F)c21", "note": "(stereo unspecified) [Lomefloxacin HCl]", "z-score of subpopulation abundance": 0.51}, {"compound": "CO[C@@]1(NC(=O)CSC[C@@H](N)C(=O)O)C(=O)N2C(C(=O)O)=C(CSc3nnnn3C)CS[C@@H]21", "note": "[Cefminox Sodium]", "z-score of subpopulation abundance": 0}, {"compound": "CNCCCC1c2ccccc2C=Cc2ccccc21", "note": "[Protriptyline hydrochloride]", "z-score of subpopulation abundance": 0.52}, {"compound": "CC1CCc2c(N3CCC(O)CC3)c(F)cc3c(=O)c(C(=O)O)cn1c23", "note": "(stereo unspecified) [Nadifloxacin]", "z-score of subpopulation abundance": -0.28}]}]}
